# System: HCI01 (cells of a triple-negative basal-like breast cancer xenograft)
# Assay: cell viability (% of vehicle); higher = less cytotoxic
# Settings: 1 µM; 72 h
# 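Also: cells dissociated from PDX tumors propagated in female NSG mouse mammary fat pads, vehicle control 0.1% DMSO.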
row,Compound,cell viability
1,Cc1ccc(-n2[nH]c(C)c(NN=C3C=CC=C(c4cccc(C(=O)O)c4)C3=O)c2=O)cc1C [Eltrombopag],85.8
2,Oc1c(Cl)cc(Cl)c2cccnc12 [Chloroxine],93.2
3,CCN(CC)CCCC(C)Nc1ccnc2cc(Cl)ccc12.O=P(O)(O)O.O=P(O)(O)O (stereo unspecified) [Chloroquine diphosphate],88.7
4,COC(=O)NC(C(=O)NC(Cc1ccccc1)C(O)CN(Cc1ccc(-c2ccccn2)cc1)NC(=O)C(NC(=O)OC)C(C)(C)C)C(C)(C)C (stereo unspecified) [Atazanavir],92.8
5,COc1cc2nccc(Oc3ccc(NC(=O)C4(C(=O)Nc5ccc(F)cc5)CC4)cc3)c2cc1OC.O=C(O)CC(O)C(=O)O [Cabozantinib malate (XL184)],92.9
6,O=C(C=Cn1cnc(-c2cc(C(F)(F)F)cc(C(F)(F)F)c2)n1)NNc1cnccn1,67.4
7,Nc1ccn(C2OC(CO)C(O)C2O)c(=O)n1 (stereo unspecified) [Cytarabine],75
8,CO[C@H]1/C=C/O[C@@]2(C)Oc3c(C)c(O)c4c(O)c(c(/C=N/N5CCN(C6CCCC6)CC5)c(O)c4c3C2=O)NC(=O)/C(C)=C\C=C\[C@H](C)[C@H](O)[C@@H](C)[C@@H](O)[C@@H](C)[C@H](OC(C)=O)[C@@H]1C [Rifapentine],93.7
9,CS(=O)(=O)O.Cc1c(O)cccc1C(=O)NC(CSc1ccccc1)C(O)CN1CC2CCCCC2CC1C(=O)NC(C)(C)C (stereo unspecified) [Nelfinavir Mesylate],90.1
10,CCN(CC)CCNC(=O)c1c(C)[nH]c(C=C2C(=O)Nc3ccc(F)cc32)c1C.O=C(O)CC(O)C(=O)O [Sunitinib malate],73.4
11,N.N.O=C([O-])C1(C(=O)[O-])CCC1.[Pt+2] [Carboplatin],87.9
12,CC(NCCCc1cccc(C(F)(F)F)c1)c1cccc2ccccc12.Cl (stereo unspecified) [Cinacalcet HCl],94.5
13,COC(=O)c1ccc2c(c1)NC(=O)C2=C(Nc1ccc(N(C)C(=O)CN2CCN(C)CC2)cc1)c1ccccc1 [Nintedanib (BIBF 1120)],83.1
14,COc1cc(C(=O)NS(=O)(=O)c2ccccc2C)ccc1Cc1cn(C)c2ccc(NC(=O)OC3CCCC3)cc12 [Zafirlukast],93.6
15,CCC(=C(c1ccccc1)c1ccc(OCCN(C)C)cc1)c1ccccc1.O=C(O)CC(O)(CC(=O)O)C(=O)O [Tamoxifen Citrate],111
16,CCCCc1oc2ccc(NS(C)(=O)=O)cc2c1C(=O)c1ccc(OCCCN(CCCC)CCCC)cc1.Cl [Dronedarone HCl],110
17,CC(C)CC(NC(=O)CNC(=O)c1cc(Cl)ccc1Cl)B(O)O (stereo unspecified),51.7
18,COC(=O)C1=C(C)NC(C)=C(C(=O)OCCN(C)Cc2ccccc2)C1c1cccc([N+](=O)[O-])c1.Cl (stereo unspecified) [Nicardipine HCl],108
19,CCOc1cc2ncc(C#N)c(Nc3ccc(F)c(Cl)c3)c2cc1NC(=O)C=CCN(C)C [Pelitinib (EKB-569)],98.5
20,CCOC(=O)c1c(CSc2ccccc2)n(C)c2cc(Br)c(O)c(CN(C)C)c12.Cl [Arbidol HCl],86.5
21,CN(C)CCOc1ccc(C(=C(CCCl)c2ccccc2)c2ccccc2)cc1.O=C(O)CC(O)(CC(=O)O)C(=O)O [Toremifene Citrate],127
22,CN(C)c1ccc(O)c2c1CC1CC3C(N(C)C)C(=O)C(C(N)=O)=C(O)C3(O)C(=O)C1=C2O.Cl (stereo unspecified) [Minocycline HCl],103
23,CC(Oc1cc(-c2cnn(C3CCNCC3)c2)cnc1N)c1c(Cl)ccc(F)c1Cl [(R)-Crizotinib],154
24,CC(C)(C)NC(=O)C1CC2CCCCC2CN1CC(O)C(Cc1ccccc1)NC(=O)C(CC(N)=O)NC(=O)c1ccc2ccccc2n1.CS(=O)(=O)O (stereo unspecified) [Saquinavir mesylate],96.9
25,O=C1C=CC=CC1=C1NC(=C2C=CC=CC2=O)N(c2ccc(C(=O)O)cc2)N1 [Deferasirox],87.9
26,Cl.OC(c1cc(C(F)(F)F)nc2c(C(F)(F)F)cccc12)C1CCCCN1 (stereo unspecified) [Mefloquine hydrochloride],97.5
